HP1b chromo inh = HTS for Inhibitors of HP1-beta Chromodomain Interactions with Methylated Histone Tails. Chromobox protein homolog 1 (Homo sapiens), P83916. AlphaScreen HP1-beta / biotin-H3K9me3 peptide binding. Potency, µM (highest dose often 114 µM), inactives show top-dose activity change, negative = inhibition, hits mostly inhibitors. 0.56% of 390,000 active. AID 540317, 2011; note: nearly all actives have a fitted effect of over 70% in size
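AlphaScreen: HP1-beta (50 nM) preformed 30 min with biotin-H3(1-18)K9me3 peptide (50 nM) in PBS pH 7.4, 0.01% Tween-20. Compound added for 30 min at RT, then streptavidin donor/nickel chelate acceptor beads (10 ug/mL) for 30 min.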
GLS inhibitor = qHTS for Inhibitors of Glutaminase (GLS); Glutaminase kidney isoform, mitochondrial (Homo sapiens), O94925; GLS enzymatic activity, qHTS titration; Potency, µM (series often up to 45.5 µM), for the others: at the top dose activity change, negative = inhibition, actives largely listed as inhibitors; 0.21% of 410,000 active; AID 624170, 2012; note: % is set by controls: 0 for no effect and ±100 for the full control effect
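Human kidney-isoform GLS in 45 mM KH2PO4 pH 8.2, 0.02% Tween-20, with compound, started with 1mM L-Glutamine (added stock). Glutamate oxidase/HRP/Amplex red coupled fluorescence read at start and after 30 min at RT.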
BAZ2B inh = qHTS Assay for Inhibitors of BAZ2B; Potency, µM (series often up to 114 µM), inactives show at the highest dose activity change, negative = inhibition, actives largely listed as inhibitors; Bromodomain adjacent to zinc finger domain protein 2B (Homo sapiens), Q9UIF8; AlphaScreen BAZ2B-H3K14Ac peptide displacement; 4.4% of 360,000 active; note: % is set by controls: 0 for no effect and ±100 for the full control effect; nearly all actives have a fitted effect of over 60% in size
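Inhibition is scored as reduced AlphaScreen emission. The BAZ2B/b-H3(5-23)K14Ac complex (50 nM each) in PBS pH 7.4, 0.01% Tween-20 meets compound (up to 110 uM) for 30 min at RT before bead addition.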
G9a inh = qHTS Assay for Inhibitors of Histone Lysine Methyltransferase G9a | Histone-lysine N-methyltransferase EHMT2 (Homo sapiens), Q96KQ7 | G9a H3K9 monomethylation, AlphaScreen, 2 h | Potency, µM (doses to about 102 µM), inactives show at the top dose activity, negative = inhibition, actives largely listed as inhibitors | 8.8% of 350,000 active | AID 504332, 2011; note: % is set by controls: 0 for no effect and ±100 for the full control effect; nearly all actives have a fitted effect of over 75% in size
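Enzyme 20 nM + cpd, 15 min RT; add b-H3K9 pep 500 nM / SAM 20 uM; 2 h RT; anti-H3K9me1 Ab 0.5 ug/mL + SA donor / anti-rabbit acceptor beads 20 ug/mL each, 10 min; AlphaScreen read.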
JMJD2A Tudor inh = qHTS Assay for Inhibitors of JMJD2A-Tudor Domain. Lysine-specific demethylase 4A (Homo sapiens), O75164. AlphaScreen JMJD2A-Tudor / H3K4me3 peptide binding. Potency, µM (series often up to 114 µM), for inactives: top-dose activity change, negative = inhibition, usual class: inhibitors. 4.4% of 390,000 active. AID 504339, 2011; note: % is set by controls: 0 for no effect and ±100 for the full control effect; nearly all actives have a fitted effect of over 50% in size
The depositor's hits bear a star; ? = inconclusive; nt = no result given; [ ] = another dose, or the depositor's remark. A selection: hits, their analogues and other compounds. The true share with any hit is near 10%. Calls come from the whole dose curve; as a rule, active = well fitted curve in the direction sought with a large enough effect; inconclusive = small, poorly fitted or top-dose-only effect, or another doubt; inactive = no such curve, though single readings can be large; an effect the other way counts as inactive or inconclusive. Potency is the fitted concentration of half-maximal effect.

SMILES	HP1b chromo inh	GLS inhibitor	BAZ2B inh	G9a inh	JMJD2A Tudor inh
COc1ccccc1N1CCN(S(=O)(=O)c2c[nH]c(=O)[nH]c2=O)CC1	40%	1%	9%	20µM*	0%
C[N+](C)(C)CCN1CCc2ccccc21	nt	27%	nt	nt	nt
Cc1ccc(-c2n[nH]c(=S)n2/N=C/C=C/c2ccccc2[N+](=O)[O-])cc1	?	?	?	0.28µM*	-36%
CC1CN(C(=S)NC(=O)c2ccc(Cl)cc2)CC(C)O1 (configuration not stated)	24%	19%	-21%	45µM*	-17%
CC(=O)Nc1cccc(NC(=O)CSc2nnc3ccc(-c4ccncc4)nn23)c1	28%	-17%	3%	-7%	-3%
Cc1ccc2c(=O)c(C(=O)c3ccc(F)cc3)cn(CC(=O)NCc3ccccc3Cl)c2n1	55%	4%	11%[57.1 µM]	-9%[59 µM]	-11%
CCOc1ccccc1NC(=O)CCS(=O)(=O)c1ccc2c(c1)CC(C)N2C(C)=O (configuration not stated)	21%[57 µM]	0%	2%	25µM*	-9%
COC1=CC(=O)C(C2CC(=O)c3c(O)cc(O)cc3O2)=CC1=O (configuration not stated)	?	30%	nt	nt	79µM*
COc1ccccc1NCc1cccn1-c1nnc(N2CCCCCC2)s1	-13%	-4%	-2%[57.1 µM]	?	45µM*
COc1cc(/C=C2\SC(=S)N(N3CCOCC3)C2=O)ccc1O	136%	1%	-4%	20%[59 µM]	-20%
COC(=O)C1CSC(C(=O)OC)N1C(=O)Nc1c(C)cccc1C (configuration not stated)	9%	13%	10%	16%[59 µM]	-20%
CCOC(=O)c1cc2c(=O)n3ccccc3nc2n(Cc2ccco2)c1=NC(=O)c1cccc(Br)c1	28%	?	50µM*	?	-6%
COc1ccc(C(=O)Nc2nc3nc(C)c(Cl)c(=O)n3[nH]2)cc1	20%	7%	-9%	-1%[59 µM]	-11%
CNS(=O)(=O)c1cccc(C(=O)OCC(=O)NC2CCCC2)c1	34%	-4%	-4%	-31%[2.33 µM]	4%
CCN(Cc1ccccc1)c1ccccc1	73%	27%	nt	nt	14%
CCN(CC)S(=O)(=O)c1ccc(C(=O)NCc2nnc(SCC(=O)OC)n2C)cc1	23%	2%	7%	5%	-1%
O=C(O)c1cccc2c1C(=O)c1ccc(-c3ccc(Cl)c(C(F)(F)F)c3)cc1S2(=O)=O	15%	-4%	?	16%[2.33 µM]	79µM*
CN(C)c1ncc2ncc(=O)n(Cc3cccs3)c2n1	nt	nt	nt	14%[12.7 µM]	nt
c1ccc2oc(-c3csc(N4CCOCC4)n3)cc2c1	-5%	-18%	-31%	40µM*	-16%
Cc1ccc(CNC(=O)CCS(=O)(=O)c2ccc3c(c2)CC(C)N3C(=O)C2CC2)cc1 (configuration not stated)	24%	4%	-13%[57.1 µM]	12%	-1%
CCC1CCCCN1C(=O)CSc1nc(N)c(NC(=O)c2ccc(OC)c(OC)c2)c(=O)[nH]1 (configuration not stated)	31%	-12%	11%	50µM*	-14%
COc1ccc(N2C(=O)C(Cl)=C(N(CCO)Cc3ccccc3)C2=O)cc1	25%	6%	?	50µM*	-31%
CCOC(=O)c1cnc(SCC(=O)N2CCc3ccccc32)nc1N	21%	?	4%	?	-15%
O=C(N/N=C/c1cccn1-c1cccc(C(=O)O)c1)Nc1ccccc1	-24%	0%	79µM*	-6%[59 µM]	?
COc1ccc(Cl)c2c1[nH]c1nc(SCc3ccccn3)nnc12	16%	-2%	-25%	2µM*	-15%

Screening results as filed in PubChem.
